Measurements from the supplement of paper PMC4709259.
Counter-ions that a name gives are not always drawn. ± gives the standard deviation.

Columns and labels:
Jurkat [1] = experiment: mean cell size (FSC-A) relative to DMSO control (fraction of control); higher = larger cells; conditions: 48 h
How it was run: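 Jurkat cells seeded at 600 cells/µl were incubated 1 h, then exposed for 48h to the Enzo Screen-Well FDA Approved Drug Library v2.0 at 25µM in 0.9% (v/v) final DMSO. Drugs that cut counts below 20% of controls were diluted 10-fold and retested, down to 25nM. Cell count and mean cell size (forward scatter area) were read on an Accuri C6 flow cytometer, relative to solvent-only controls. Plates held 6-12 controls; values are means of 3 biological replicates.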

Jurkat [2] = experiment: cell count relative to DMSO control (fraction of control); higher = more cells (less growth inhibition); conditions: 48 h

| SMILES | mean cell size (Jurkat [1]) | cell count (Jurkat [2]) |
| --- | --- | --- |
| CC[C@@]1(O)C(=O)OCc2c1cc1n(c2=O)Cc2cc3c(CN(C)C)c(O)ccc3nc2-1 [Topotecan·HCl] (concentration: 25 nM) | 1.31 ± 0.064 | 0.199 ± 0.016 |
| CCOC(=O)c1ncn2c1CN(C)C(=O)c1cc(F)ccc1-2 [Flumazenil] (concentration: 25 µM) | 0.95 ± 0.014 | 0.87 ± 0.025 |
| CO[C@H]1C[C@@H]2CC[C@@H](C)[C@@](O)(O2)C(=O)C(=O)N2CCCC[C@H]2C(=O)O[C@H]([C@H](C)C[C@@H]2CC[C@@H](O)[C@H](OC)C2)CC(=O)[C@H](C)/C=C(\C)[C@@H](O)[C@@H](OC)C(=O)[C@H](C)C[C@H](C)/C=C/C=C/C=C/1C [Sirolimus (Rapamycin)] (concentration: 2.5 µM) | 0.7581 ± 0.0033 | 0.626 ± 0.074 |
| CN(C)CCC=C1c2ccccc2C=Cc2ccccc21 [Cyclobenzaprine·HCl] (concentration: 25 µM) | 1 ± 0.041 | 0.631 ± 0.094 |
| CCCc1nc2c(C)cc(-c3nc4ccccc4n3C)cc2n1Cc1ccc(-c2ccccc2C(=O)O)cc1 [Telmisartan] (concentration: 25 µM) | 0.951 ± 0.032 | 0.725 ± 0.051 |
| CN1CC(=O)N2[C@H](c3ccc4c(c3)OCO4)c3[nH]c4ccccc4c3C[C@@H]2C1=O [Tadalafil] (concentration: 25 µM) | 0.922 ± 0.05 | 0.413 ± 0.12 |
| O=c1[nH]cc(F)c(=O)[nH]1 [Fluorouracil (5-Fluorouracil)] (concentration: 25 µM) | 1.12 ± 0.037 | 0.379 ± 0.023 |
| CCOC(=O)[C@H](CCc1ccccc1)N[C@@H](C)C(=O)N1[C@H](C(=O)O)C[C@H]2CCCC[C@@H]21 [Trandolapril] (concentration: 25 µM) | 0.973 ± 0.044 | 0.924 ± 0.12 |
| Nc1nc(Cl)nc2c1ncn2[C@@H]1O[C@H](CO)[C@@H](O)[C@@H]1F [Clofarabine] (concentration: 25 nM) | 1.18 ± 0.048 | 0.26 ± 0.073 |
| N[C@@H](C(=O)N[C@@H]1C(=O)N2C(C(=O)O)=C(Cl)CS[C@H]12)c1ccccc1 [Cefaclor] (concentration: 25 µM) | 0.916 ± 0.015 | 1.03 ± 0.097 |
| CCC(=O)O[C@]1(C(=O)SCF)[C@H](C)C[C@H]2[C@@H]3C[C@H](F)C4=CC(=O)C=C[C@]4(C)[C@@]3(F)[C@@H](O)C[C@@]21C [Fluticasone Propionate] (concentration: 25 µM) | 0.967 ± 0.015 | 1.06 ± 0.053 |
| C[C@H](CCC(=O)O)[C@H]1CC[C@H]2[C@@H]3[C@H](O)C[C@@H]4C[C@H](O)CC[C@]4(C)[C@H]3CC[C@]12C [Chenodiol (Chenodeoxycholic Acid)] (concentration: 25 µM) | 0.946 ± 0.037 | 0.838 ± 0.13 |
| Cc1ccc(C)c(OCCCC(C)(C)C(=O)O)c1 [Gemfibrozil] (concentration: 25 µM) | 0.956 ± 0.026 | 0.91 ± 0.048 |
| CCCCC(=O)N(Cc1ccc(-c2ccccc2-c2nnn[nH]2)cc1)[C@H](C(=O)O)C(C)C [Valsartan] (concentration: 25 µM) | 0.9682 ± 0.0072 | 0.976 ± 0.11 |
| OCCOCCN1CCN(C(c2ccccc2)c2ccc(Cl)cc2)CC1 (stereo not given) [Hydroxyzine Dihydrochloride] (concentration: 25 µM) | 0.948 ± 0.021 | 0.968 ± 0.063 |
| CC(C)C[C@H](NC(=O)[C@@H](Cc1c[nH]c2ccccc12)NC(=O)[C@H](Cc1ccc(O)cc1)NC(=O)[C@H](CO)NC(=O)[C@H](Cc1c[nH]c2ccccc12)NC(=O)[C@H](Cc1cnc[nH]1)NC(=O)[C@@H]1CCC(=O)N1)C(=O)N[C@@H](CCCN=C(N)N)C(=O)N1CCC[C@H]1C(=O)NCC(N)=O [Triptorelin Acetate] (concentration: 25 µM) | 0.997 ± 0.014 | 0.458 ± 0.081 |
| CC(C)[C@H]1CC[C@H](C(=O)N[C@H](Cc2ccccc2)C(=O)O)CC1 [Nateglinide] (concentration: 25 µM) | 0.966 ± 0.063 | 0.883 ± 0.14 |
| C[C@@H](O)[C@H]1C(=O)N2C(C(=O)O)=C(SCCNC=N)C[C@H]12 [Imipenem] (concentration: 25 µM) | 0.883 ± 0.063 | 0.344 ± 0.13 |
| CN1CCC[C@@H]1CCO[C@](C)(c1ccccc1)c1ccc(Cl)cc1 [Clemastine Fumarate] (concentration: 25 µM) | 0.985 ± 0.024 | 0.24 ± 0.04 |
| C[N+]1(C)[C@@H]2C[C@@H](OC(=O)C(O)(c3cccs3)c3cccs3)C[C@H]1[C@@H]1O[C@@H]12 [Tiotropium Bromide Monohydrate] (concentration: 25 µM) | 0.988 ± 0.036 | 0.68 ± 0.051 |
